This is an account of results in ChEMBL document CHEMBL4888484, “Replenishing the malaria drug discovery pipeline: Screening and hit evaluation of the MMV Hit Generation Library 1 (HGL1) against asexual blood stage Plasmodium falciparum ,using a nano luciferase reporter read-out” (2022).

Among all 150,000 compounds or so, about 540 (0.36%) showed an effect of 50% or more. The entries come from a sample that favours strong results as a whole.

The assay has as its system Plasmodium falciparum. The assay is described as follows: Primary screen in NF54 nanoGlo assay, in single point, at 2uM, 72h; a lower Z score goes with more inhibition. The assay is classed as functional, Erythrocyte. To be noted: timepoint 72 hour.
As to `C[C@@H](c1cccnc1)N(C)CC(=O)Nc1nccs1`, the “% Inhibition” value is listed as 9% and the Z score came to -1.03.

Turning to `CCn1cc(C(=O)Nc2ccc(OCCN3CC[C@H](C)C3)cc2)cn1`, the “% Inhibition” value was 5% and the Z score is on record as -0.92.

`Cc1cnccc1NCCNCc1cccc(O)c1Cl`: the “% Inhibition” value is on record as 88% and the Z score is recorded as -13.09.

Turning to `FC(F)(F)c1ccc(N2CCC(n3ccnn3)CC2)nn1`, the “% Inhibition” value is 0% and the Z score amounted to -0.04.

Regarding `COC(=O)CC(C)NC(=O)CC(C)NC(=O)C1CCCC1` (stereo not drawn), the “% Inhibition” value is given as -9% and the Z score worked out at 1.14.

`CNc1snc(C)c1C(=O)N1CCN(Cc2ccc(-c3cccc(F)c3)s2)CC1`: the “% Inhibition” value is 2% and the Z score was determined as -0.21.

`CCc1ccc(-c2cc(C(=O)Nc3ccc4nc(NS(C)(=O)=O)sc4c3)[nH]n2)cc1`: the “% Inhibition” value is listed as -13% and the Z score is given as 1.27.

Consider `O=C(CCN(CCc1ccccc1)c1nc(C2CC2)nc2ccccc12)Nc1ccccc1`, for which the “% Inhibition” value is 0% and the Z score worked out at -0.06.

Consider `COc1ccc(CN(Cc2ccncc2)CC2CCN(C3CCN(C)CC3)CC2)c(F)c1`, for which the “% Inhibition” value was found to be 88% and the Z score was -10.13.

Consider `COc1cc(C(=O)Nc2[nH]c(=O)ncc2F)ccc1Cl`, for which the “% Inhibition” value was 76% and the Z score is reported as -11.96.

On to `O=C(NCCc1n[nH]c(=O)[nH]1)c1c(F)cc(Br)cc1F`, for which the “% Inhibition” value amounted to -3% and the Z score is reported as 0.32.

For the compound `CN(Cc1cc2cc(F)ccc2[nH]1)Cc1ccnn1C`, the “% Inhibition” value was found to be -9% and the Z score was 1.38.

For `CC(C)CC[C@@H](CCN1CCCC1)c1ccc(OC(C)C)cc1`, the “% Inhibition” value was 2% and the Z score is listed as -0.36.

Consider `OC1(c2csc(CN3CCOCC3)n2)CCN(Cc2ccccn2)CC1`, for which the “% Inhibition” value stood at -9% and the Z score is given as 1.39.

As to `COc1ccc(S(=O)(=O)c2c(N)n(Cc3ccc(C)cc3)c3nc4ccccc4nc23)cc1`, the “% Inhibition” value was -6% and the Z score is 0.56.

For the compound `CCN1CCN(C(=O)c2cnc(-c3ccc(F)cc3)nc2N(C)C)CC1`, the “% Inhibition” value was 3% and the Z score is on record as -0.5.

Turning to `NS(=O)(=O)c1ccc(CCNc2nc(-c3ccccc3)nc3ccccc23)cc1`, the “% Inhibition” value is 39% and the Z score was 0.27.

As to `CC(Cc1ccccc1Cl)C(=O)NC1CCN(C(=O)Nc2ccccc2)C1` (stereo not drawn), the “% Inhibition” value is reported as -1% and the Z score is 0.11.

Regarding `CCC1(N2CCOCC2)CCN(c2ncc(C(F)(F)F)s2)CC1`, the “% Inhibition” value amounted to 12% and the Z score is on record as -1.55.

For `C[C@@H](C(=O)OCc1cccc2cccnc12)N1CCOCC1`, the “% Inhibition” value stood at -4% and the Z score is 0.63.

Turning to `Cc1ccc(CCC(=O)NC(c2ccccc2)C(C)C(=O)O)o1` (stereo not drawn), the “% Inhibition” value is listed as 5% and the Z score is reported as -0.67.

As for `COc1ccc(CN2C[C@H]3CC[C@@H](C2)N(CC=C(C)C)C3)cc1CN(C)C`, the “% Inhibition” value is -17% and the Z score was found to be 1.87.

For `O=C(Nc1ccc(Cl)cn1)c1cccc2ccccc12`, the “% Inhibition” value was found to be -6% and the Z score was 1.15.

Regarding `Cn1ncc2c1CCC[C@@H]2NCCc1ccccc1O`, the “% Inhibition” value amounted to -5% and the Z score was 0.59.

On to `CNC(=O)[C@H]1CCN(c2ncc(F)c(OC)n2)C1`, for which the “% Inhibition” value was determined as -10% and the Z score turned out to be 1.93.

Take `COC[C@H]1CCN(c2nc(-c3ccccn3)nc3c2CCNCC3)C1`: the “% Inhibition” value is -2% and the Z score is 0.41.

On to `CCOC(=O)c1ncc(Cl)c(C#N)c1Cl`, for which the “% Inhibition” value amounted to 50% and the Z score is 0.88.

`FC(F)(F)c1cnc(N2CCOC3(CCOCC3)CC2)s1`: the “% Inhibition” value was determined as 105% and the Z score is -19.68.

With `CN1CC[C@H](c2nc3cc(F)ccc3[nH]2)C1`, the “% Inhibition” value was -1% and the Z score is 0.12.

Regarding `CCc1cccc(NC(=O)Cn2ccc3ccc(-c4nnc(C)o4)cc32)c1`, the “% Inhibition” value is 78% and the Z score is given as -9.29.

Take `Cn1ncc(Cl)c1C(=O)NCc1cccnc1Oc1ccc(F)c(F)c1`: the “% Inhibition” value is -3% and the Z score was determined as 0.62.

For the compound `Cc1ccc2nc(-c3cc4ccccc4o3)cn2c1`, the “% Inhibition” value amounted to 61% and the Z score is reported as -5.65.

In the case of `Cc1cc(C(=O)N2CCOC3(CCS(=O)(=O)CC3)C2)c(C)s1`, the “% Inhibition” value is reported as -13% and the Z score came to 1.28.

Consider `COCC(=O)N1CCc2cc3ccc2[C@@H]1c1cccc(c1)OCCCNC(=O)c1cc(ccc1O)O3`, for which the “% Inhibition” value was -2% and the Z score turned out to be 0.47.

Regarding `CCc1nnc(NCC(C)(C)CCS(C)(=O)=O)c(C#N)c1CC`, the “% Inhibition” value is 2% and the Z score is -0.31.

Take `COc1ccc2nc(O)c(CCC(=O)N3CCCC3)cc2c1`: the “% Inhibition” value is -20% and the Z score is on record as 3.74.

Regarding `CC(C)c1cc(=O)[nH]c(-n2nc(C3CC3)cc2NC(=O)c2ccc(F)cc2)n1`, the “% Inhibition” value came out at 90% and the Z score is -16.95.

For the compound `Clc1cccc(-c2ccc(CNC3CCCCC3)o2)c1`, the “% Inhibition” value was -9% and the Z score was 1.31.

Regarding `CCc1ccc([C@H]2NCCc3[nH]cnc32)nc1`, the “% Inhibition” value turned out to be 55% and the Z score is listed as -5.21.

As for `O=C(NCC(O)c1ccccc1Cl)C1CCCN1` (stereo not drawn), the “% Inhibition” value was found to be 1% and the Z score is listed as -0.1.

As to `CCCCN(C(=O)Nc1nc2ccccc2s1)C1CC1`, the “% Inhibition” value is on record as -5% and the Z score is listed as 0.64.

On to `COc1ccc(Cl)cc1-c1c(N2CCCC2)cn[nH]c1=O`, for which the “% Inhibition” value is listed as 1% and the Z score was determined as -0.09.

As for `CCOC(=O)Nc1nc(C)c(-c2nc3ccccc3c(=O)n2-c2ccc(OC)cc2)s1`, the “% Inhibition” value is given as 37% and the Z score is 0.52.

Consider `O=S(=O)(c1cccc(F)c1F)N1CCN(Cc2nccn2C(F)F)CC1`, for which the “% Inhibition” value is -4% and the Z score was 0.57.
